Screens: PubChem BioAssay, National Center for Advancing Translational Sciences (NCATS)
HT1080-NT tox = kills 2HG-producing HT-1080-NT fibrosarcoma cells | HT-1080-NT fibrosarcoma viability, CellTiter-Glo ATP luminescence, 48 h | 360,000 compounds, 1.6% hits | Potency, µM (highest dose often 46.1 µM), for the others: at the top dose activity, negative = less viability, hits mostly cytotoxic;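 note: NT is the 2HG producing partner of a matched IDH1 knockdown line; potency is the fitted concentration of half-maximal effect; 0% = DMSO-treated cells and -100% = media-only wells without cells; nearly all actives have a fitted effect of over 55% in size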
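750 cells/well, RPMI + 5% FBS; 2 h settle, compound pin-transfer, 48 h at 37 degrees C. CellTiter-Glo 10 min RT, luminescence. Normalized to DMSO and media-only wells.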
DT40 TDP1 no CPT = qHTS for Inhibitors of human tyrosyl-DNA phosphodiesterase 1 (TDP1): qHTS in cells in absence of CPT. DT40 Tdp1-/- hTDP1 cells, no CPT, ATP luminescence, 48 h. AID 686978, 2013. 420,000 compounds, 15% hits. Potency, µM (series often up to 46.2 µM), without a hit: top-dose activity change, negative = growth inhibition, most hits filed as inhibitors; note: potency is the fitted concentration of half-maximal effect; nearly all actives have a fitted effect of over 55% in size
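Seeded 400 DT40-hTDP1 cells/well (vehicle DMSO, no 20 nM CPT); pinned compounds; ≥48 hr at 37 °C; CellTiter-Glo luminescence as viability measure.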
TDP1 cell CPT = growth inhibition of DT40 Tdp1-/-;hTDP1 cells with camptothecin (screen for TDP1 inhibitors) | 420,000 compounds, 12% hits | Potency, µM (doses to about 46.2 µM), without a hit: top-dose activity change, negative = growth inhibition, usual class: inhibitors | chicken DT40 Tdp1-/-;hTDP1 cells + 20 nM CPT, ATP luminescence, 48 h; note: potency is the fitted concentration of half-maximal effect; nearly all actives have a fitted effect of over 55% in size
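Chicken DT40 Tdp1-/- cells stably complemented with human TDP1 were seeded at 400 cells/well in medium containing 20 nM camptothecin, exposed to pin-transferred compounds, and grown at 37 °C for at least 48 hr. Viability was read as ATP luminescence.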
IL1B secr inh = blocks inflammasome-driven IL-1 beta release. 360,000 compounds, 4.7% hits. activity change, % at 57.5 µM. THP-1 LPS/ATP IL-1B secretion, AlphaLISA, 16 h; stronger effect = lower value; in the data active = activity change below about -50%; inconclusive = mostly about -30% to -49%
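Secreted IL-1B measured by AlphaLISA bead assay after 16 h compound exposure of THP-1 cells; compounds (final up to 57.5 uM) added 1 h before LPS (250 ng/mL) and ATP (1.25 mM) stimulation; lower signal means less secretion.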
HT1080 IDH1KD tx = toxicity to HT-1080 IDH1 knockdown cells (counter line) | HT-1080 IDH1 knockdown viability, ATP luminescence, 48 h | Potency, µM (titrated, usually from 46.1 µM), without a hit: top-dose activity, negative = toxicity, most hits filed as cytotoxic | 360,000 compounds, 2% hits | AID 686971;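 note: potency is the fitted concentration of half-maximal effect; 0% = DMSO wells and -100% = cell-free medium wells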
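% activity derives from luminescence (CellTiter-Glo), normalised to DMSO and no-cell wells. HT-1080-IDH1KD cells, 750/well, had 48 h compound exposure at 37 °C.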
Starred values were filed as active, the others as inactive; ? = inconclusive; · = no result shown; [ ] = another dose, or the depositor's remark. In the library only some 19% were active in any assay of this set; here they are far more common. Unless noted, calls come from the whole dose curve; as a rule, active = well fitted curve in the direction sought with a large enough effect; inconclusive = small, poorly fitted or top-dose-only effect, or another doubt; inactive = no such curve, though single readings can be large; an effect the other way counts as inactive or inconclusive. Unless noted, % is set by controls: 0 for no effect and ±100 for the full control effect.

SMILES | HT1080-NT tox | DT40 TDP1 no CPT | TDP1 cell CPT | IL1B secr inh | HT1080 IDH1KD tx
N#CCCn1cc(C(=O)Nc2ccc(F)cc2)c(-c2ccccc2)n1 | -0.7% | -12.2% | -8.4% | -3.0 | -0.8%
O=C(CCl)c1ccc(O)c(O)c1 | · | 11.2µM* | ? | · | ·
COC1=CC(=O)OC(/C=C/c2ccccc2)C1 (centres undefined) | -29.5% | 4.4% | 4.1% | -18.1 | 1.6%
CC(C)(O)[C@@H]1[C@H]2OC(=O)[C@@H]1[C@]1(O)C[C@H]3O[C@]34C(=O)O[C@H]2[C@]14C | · | 2.3% | 13.0% | · | ·
Nc1c(C(=O)Nc2cccc(F)c2)sc2nc(-c3cccs3)ccc12 | · | -29.4% | ? | · | ·
O=c1[nH]c(=S)n(-c2ccccc2)c(O)c1C=NCCN1CCNCC1 | 4.3% | 18.6% | 6.0% | 30.5 | 0.8%
CCOC(=O)c1cccc(NC2c3ccccc3C(=O)N2Cc2ccco2)c1 (centres undefined) | -12.1% | 6.51µM* | 11.6µM* | 0.0 | -10.9%
C=CCN1C[C@H](C)N([C@@H](c2ccccc2)c2ccc(C(=O)N(CC)CC)cc2)C[C@H]1C | · | -13.4% | 3.5% | · | ·
N#Cc1cccc(NC(=O)CSc2nc3c(cc2C#N)N2CCC3CC2)c1 | · | 16.4µM* | ? | · | ·
Oc1cc(O)cc(/C=C/c2ccc(O)cc2O)c1 | ? | ? | ? | -3.8 | ?
CCOC(=O)C1(CCCc2ccccc2)CCN(C2CCCC2)CC1 | -18.3% | ? | 18.4µM* | -73.7* | -26.6%
COc1cccc(N2CCN(c3c4c(nc5nncn35)CCC4)CC2)c1 | · | 8.2µM* | 23.1µM* | · | ·
CC1(C)Cc2c(c(N3CCOCC3)nc3snc(N)c23)CO1 | 11.2µM* | 2.51µM* | 2.82µM* | -107.5* | 20µM*
Oc1ccc(-c2cccnc2)cc1CNC1CN2CCC1CC2 (centres undefined) | · | -27.7% | -1.7% | · | ·
O=C(NN1C(=O)C2C3C=CC(C4CC34)C2C1=O)c1cccc(Br)c1 (centres undefined) | 0.6% | ? | -24.8% | 0.2 | 0.3%
Cc1ccc(S(=O)(=O)N2CCC(C(=O)N3CCC4(CC3)OCCO4)CC2)cc1 | -0.5%[9.24 µM] | -3.0% | -21.7% | -9.4 | -4.8%
CCOC(=O)C1(C)CCCN1C(=O)c1cccs1 (centres undefined) | ? | -11.4% | -28.2% | 20.1 | 2.9%
COc1ccc(-n2nnnc2C(c2cccc(OC)c2OC)N2CCC(n3c(=O)[nH]c4ccccc43)CC2)cc1 (centres undefined) | ? | 5.17µM* | 8.2µM* | -22.3 | ?
OC[C@H]1O[C@@H](n2cnc3cc(Cl)c(Cl)cc32)[C@H](O)[C@@H]1O | ? | 14.6µM* | ? | -69.5* | ?
CCCCCCOc1ccc(CN2CCN(C)CC2)cc1 | ? | 17.8µM* | 17.8µM* | ? | ?
O=P(Nc1cccnc1)(Oc1ccccc1)Oc1ccccc1 | -5.1% | -11.3% | 21.4% | -7.3 | -0.4%
CN1[C@@H]2CC[C@H]1CC(OC1c3ccccc3CCc3ccccc31)C2 (some centres undefined) | 16.4µM* | 2.59µM* | 8.2µM* | ? | 25.9µM*
CN1CN(c2ccccc2)C2(CCN(CCCSc3ccccc3NC(=O)/C=C/c3ccccc3)CC2)C1=O | ? | ? | ? | -71.3* | ?
Cc1ccc2cc(CNCCc3ccccc3C)c(=O)[nH]c2c1 | -18.1% | 18.4µM* | ? | -79.1* | -9.7%
COc1ccc(-n2c(O)c(C(C)=NCCc3c[nH]c4ccccc34)c(=O)[nH]c2=O)cc1 | -2.9% | ? | -19.9% | 23.9 | -1.7%
SMILES | HT1080-NT tox | DT40 TDP1 no CPT | TDP1 cell CPT | IL1B secr inh | HT1080 IDH1KD tx
CN1C(=O)NC(=O)/C(=C/c2ccc([N+](=O)[O-])s2)C1=O | -25.4% | 3.26µM* | 4.11µM* | -18.5 | -7.6%
O=C1C=C(N2CC2)c2ccccc2C1=O | 23.1µM* | ? | ? | 62.9 | ?
COc1cc(CN2CCc3nc(N4CCN(c5ccccc5F)CC4)ncc3C2)ccc1OC(C)C | · | -25.9% | ? | · | ·
COc1ccc(CN2CCN(C(=O)COc3cccc(C)c3)CC2)c(OC)c1 | 4.5% | ? | ? | -10.5 | -17.6%
COC(=O)C1=C(c2ccc(OCc3ccccc3)cc2)C[C@@H]2CC[C@H]1N2C(=O)NCc1cccc(C(F)(F)F)c1 | 0.1% | 20.6µM* | 20.6µM* | 0.0 | -8.5%
O=C(Cc1ccccc1)N1CCN(Cc2ccc(Cl)cc2)CC1 | 2.1% | ? | ? | 6.6 | 1.0%
Cc1[nH]c2ccc(OC(=O)N3CCOCC3)cc2c1C(=O)OC(C)C | -12.0% | ? | ? | -1.8 | -15.1%
COC(=O)C1=C(c2ccc(F)cc2OCc2ccccc2)C[C@@H]2CC[C@H]1N2C(=O)NCc1cc(C)oc1C(F)(F)F | 0.0% | ? | 20.6µM* | -17.5 | 8.1%
O=C(NC1CCCCC1)C1CCN(C(=O)c2ccc(-c3ccccc3)cc2)CC1 | 3.5% | -25.5% | ? | 0.4 | -2.7%
OCC(CBr)(CBr)CBr | -3.5% | ? | -1.0% | 19.0 | -0.7%
O=C(Cc1c[nH]c2ccccc12)NNCc1ccc(N(CCCl)CCCl)cc1 | -6.6% | 0.92µM* | 0.517µM* | 15.6 | -15.2%
O=[N+]([O-])c1cccc(CN2CCN(Cc3ccc(Br)cc3)CC2)c1 | -22.1% | -29.3% | ? | -24.6 | -27.1%
COc1cc2c(cc1OC)[C@@H]1C(=O)c3ccc(OC)c(CC=C(C)C)c3OC1CO2 (some centres undefined) | · | 1.64µM* | 2.91µM* | · | ·
Cc1ccccc1-n1c(/C=C/c2ccc(O)cc2)nc2ccccc2c1=O | · | 5.8µM* | 9.2µM* | · | ·
COC(=O)C1=C(C)NC(C)=C(C(=O)O[C@H]2CCN(Cc3ccccc3)C2)[C@H]1c1cccc([N+](=O)[O-])c1 | · | 23.7µM* | ? | · | ·
C=CCc1cc(C)ccc1OCCCC(C(=O)OCC)C(=O)OCC | 11.3% | ? | -26.2% | 1.1 | 16.7%
COc1ccc(N2C(=O)/C(=C/c3ccc(OC)c(OC)c3)C(=O)NC2=S)cc1 | -4.1% | 3.6% | -3.7% | 0.0 | 2.8%
